# Assay results reported in PubChem BioAssay (NCATS).
# Records with an inconclusive call do not appear. Active and inactive are the calls of the source. The call rests on the fitted dose curve; in most records, active means well fitted inhibition curve with a large enough effect; inconclusive means small, poorly fitted or top-dose-only effect; inactive means no such curve, though single readings can be large or run the other way.
# Molecular target: Nuclear receptor ROR-gamma (Homo sapiens) (UniProt P51449)
# Experiment: qHTS assay for small molecule antagonists of the retinoid-related orphan receptor gamma (ROR-gamma) signaling pathway (AID 651802); further: nearly all actives have a fitted effect of over 60% in size
# Settings: ROR-gamma antagonist cell reporter assay; series mostly up to 92.2 µM; activity change, negative = inhibition: at the top concentration
# Description: National Center for Advancing Translational Sciences [NCATS]
# NIH Chemical Genomics Center [NCGC]
# National Institutes of Environmental Health Sciences [NIEHS]
# National Toxicology Program [NTP]
# Nuclear steroid hormone receptors are involved in many biological processes including inflammatory responses, cell proliferation, and apoptosis. Environmental factors or compounds disrupting these nuclear receptor pathways and gene expression may promote susceptibility to immunotoxicants and autoimmune diseases. One important group of these expression factors are the retinoid-related orphan receptors. To assess compounds that may interfere with the retinoid-related orphan receptor gamma (ROR-gamma) transcription factor, a cell-based luciferase assay was used.
# The CHO cell-based assay utilizes a TET-inducible ROR expression factor and ROR response element-LUC reporter gene. Reporter activity was induced using doxycycline and measured after 16hr incubation. Luminescence was read using Viewlux (PerkinElmer), where a decrease in reporter activity would show a decrease in luminescence.
# 1,000 cells in 4 uL/well were dispensed into white wall/solid bottom 1536-well plates using a Multidrop Combi (Thermo Scientific) dispenser. Following transfer of 23 nL compound or DMSO vehicle by a pin tool, the plates were treated with 1 ul doxycycline to induce reporter gene activity. After 16hr incubation at 37C and 5% CO2, 5uL one-glo (promega) was added to each plate and following 30 min incubation at room temperature, luminescence was quantified on a ViewLux (PerkinElmer) plate reader.
# On the % scale 0 is the no-effect control and ±100 the full control effect.
# Nuclear receptor ROR-gamma (Homo sapiens), sequence (P51449 whole entry, looked up): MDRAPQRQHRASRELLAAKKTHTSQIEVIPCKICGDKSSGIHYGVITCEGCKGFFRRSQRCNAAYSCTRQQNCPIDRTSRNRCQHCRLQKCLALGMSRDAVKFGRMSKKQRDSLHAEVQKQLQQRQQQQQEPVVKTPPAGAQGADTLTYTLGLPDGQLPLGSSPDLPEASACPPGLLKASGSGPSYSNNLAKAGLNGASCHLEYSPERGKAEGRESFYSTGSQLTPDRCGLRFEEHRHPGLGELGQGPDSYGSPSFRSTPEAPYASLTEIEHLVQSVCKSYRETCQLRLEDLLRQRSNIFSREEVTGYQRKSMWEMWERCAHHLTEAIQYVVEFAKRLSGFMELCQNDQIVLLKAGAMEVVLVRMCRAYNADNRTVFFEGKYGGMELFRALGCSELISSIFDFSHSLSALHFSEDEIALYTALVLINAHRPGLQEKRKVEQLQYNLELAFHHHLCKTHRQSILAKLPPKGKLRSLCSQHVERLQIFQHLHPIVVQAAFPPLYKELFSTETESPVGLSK
row,SMILES,"activity change, negative = inhibition"
1,CC(=O)OCC(COC(C)=O)OC(C)=O,19.9% (inactive)
2,CC(=O)NS(=O)(=O)c1ccc(N)cc1,-12.4% (inactive)
3,CCCC(O)C(CC)CO (centres undefined),3.02% (inactive)
4,CCN(CC)C(=O)c1cccc(C)c1,-17.9% (inactive)
5,Cc1c(N(C)C)c(=O)n(-c2ccccc2)n1C,21.4% (inactive)
6,Cc1cc(=O)[nH]c(=S)[nH]1,31% (inactive)
7,O=C1C(c2[nH]c3ccccc3c2O)=Nc2ccccc21,158% (inactive)
8,Nc1ccc(S(=O)(=O)c2ccc(N)cc2)cc1,-4.62% (inactive)
9,CCCCCC(N)=O,-5.6% (inactive)
10,CC(=O)Nc1ccc(C(=O)O)cc1,-10.3% (inactive)
11,CCCCOC(=O)c1ccc(N)cc1,47.5% (inactive)
12,CCCCCCCC(=O)OCC(COC(=O)CCCCCCC)OC(=O)CCCCCCC,-9.44% (inactive)
13,O=C(c1ccccc1)C(O)c1ccccc1 (centres undefined),29.7% (inactive)
14,O=C1c2cccc(O)c2C(=O)c2c(O)cccc21,54.8% (inactive)
